One test deals with BTK. Conditions: concentration: 1 μM, replicates: in singlicate; n = 1.
On to `COc1cc2ncn(-c3cc(OCc4ccncc4Br)c(C(N)=O)s3)c2cc1OC` [GW854278], for which the “%Inh” value came out at 0%.
On to `Cc1cc(Nc2nc(-c3cccc(C)n3)nc3ccccc23)ccn1` [GW872411], for which the “%Inh” value stood at 0%.
Regarding `Cc1nnc(-c2ccc(C)c(-c3ccc(C(=O)O)cc3)c2)o1` [GW608005], the “%Inh” value is 0%.
For the compound `COc1cc(Nc2ccnc3ccc(C(F)(F)F)cc23)cc(OC)c1OC` [GW577382], the “%Inh” value is on record as 35%.
Consider `FC(F)(F)c1ccc(-c2ncn(CCCN3CCOCC3)c2-c2ccncc2)cc1` [SB-217780], for which the “%Inh” value is 0%.
For the compound `Cl.c1ccc(Cn2cnc3cc(Nc4ncnc5ccccc45)ccc32)cc1` [GW272142], the “%Inh” value is given as 0%.
With `Cc1ccc(-c2ccc3c(ccc4sc5c(c43)NC[C@@H](C)N=C5N(C)C)n2)cn1`, the “%Inh” value was found to be 0%.
Consider `Cl.NS(=O)(=O)c1cccc(Nc2cc(-c3ccc(F)cc3)n[nH]2)c1` [GW824645], for which the “%Inh” value came out at 0%.
On to `CCc1ccc(-c2ccc3c(c2)-c2nn(C)cc2S(=O)(=O)N3C)cc1`, for which the “%Inh” value was 13%.
Same read-out and setting: then `O=C(Nc1ccc2c(c1)OCO2)NC1CCN(c2ccnc(NCc3ccc(F)cc3)n2)CC1` [GSK1379859], with 0%; and `Cc1nc(N(C)[C@H]2CN(C(=O)CC#N)CC[C@H]2C)c2cc[nH]c2n1`, with 0%.
As to `CCCC(=O)Nc1n[nH]c2ncc(-c3cccc4ccccc34)cc12` [SB-642057], the “%Inh” value came to 0%.
Consider `COC(=O)c1c(-c2ccccc2)c2cc(C)ccc2c(=O)n1Cc1ccccc1`, for which the “%Inh” value turned out to be 0%.
`Cc1ccc(Oc2ccc(Nc3ncnc4cc[nH]c34)cc2C)cn1`: the “%Inh” value was 19%.
The same measure, in the same setting: the value for `COc1cc2ncn(-c3cc(OCCCc4ccccc4)c(C(N)=O)s3)c2cc1OC` [GSK205189] was 0%.
For the compound `O=C1NC(=O)C(c2ccccc2)=C1Nc1cccc(O)c1` [SB-390534], the “%Inh” value was found to be 0%.
As for `CN1C(=O)C(Nc2ccccc2)=C(c2ccccc2)C1=O` [SB-300079], the “%Inh” value turned out to be 0%.
For `COc1ccc(-n2cnc3c(N)ncnc32)cc1` [SKF-97236], the “%Inh” value amounted to 8%.
In the case of `COc1ccc(Nc2nccc(N3CCC(NS(=O)(=O)c4ccc(NC(C)=O)cc4)C3)n2)cc1` (stereo not drawn) [GSK1379729], the “%Inh” value stood at 26%.
Regarding `Nc1ncnc2c1ncn2-c1cccc2ccccc12` [SKF-97184], the “%Inh” value is 0%.
For `Nc1nc(-c2ccccc2F)c(-c2ccnc3ccccc23)s1` [GW560459], the “%Inh” value turned out to be 0%.
Take `CCc1nc(-c2cccc(C)c2)c(-c2ccncc2)s1`: the “%Inh” value is on record as 0%.
On to `CCS(=O)c1ccc(-c2coc3ccc(-c4nnc(C)o4)cc23)cc1` (stereo not drawn), for which the “%Inh” value was determined as 18%.
In the case of `O=c1cc(N2CCOCC2)nc2n(Cc3ccc(F)c(Cl)c3)ccn12` [GSK2297099], the “%Inh” value was determined as 0%.
As to `COC(=O)c1c(-c2ccccc2)c2cc(Br)ccc2c(=O)n1Cc1ccc(NC(=O)CCC(=O)O)cc1`, the “%Inh” value is given as 38%.
As for `COc1cc2ncn(-c3cc(OCc4ccncc4)c(C(N)=O)s3)c2cc1OC` [GSK336313], the “%Inh” value stood at 0%.
Take `CCn1c(-c2nonc2N)nc2ccccc21` [SB-693162/GW549034]: the “%Inh” value is 29%.
`CCC(=O)c1c(-c2ccccc2)c2cc(Cl)ccc2c(=O)n1Cc1cc(S(C)(=O)=O)n(CC(N)=O)n1`: the “%Inh” value is on record as 0%.
The same measure, in the same setting: the value for `O=C(Nc1n[nH]c2nc(-c3ccccc3)c(Cl)cc12)C1CC1` [SB-734909] was 0%; that for `COc1cccc(-n2cnc3c(N)ncnc32)c1` [SKF-97416] was 0%.
For `CCS(=O)(=O)c1ccc(OC)c(Nc2ncc(-c3ccc(F)cc3)o2)c1.Cl` [GW591947], the “%Inh” value came to 0%.
Same read-out and setting: then `COc1cc(OC)cc(-c2cc3cnc(N)nc3nc2NC(=O)NC(C)(C)C)c1`, with 0%.
`COc1cc2nccc(Nc3ccc(OCc4ccc(NC(C)=O)cc4)cc3)c2cc1OC.Cl` [GW440135]: the “%Inh” value is recorded as 0%.
For the compound `O=C(Nc1n[nH]c2cc(-c3ccccc3F)ccc12)C1CC1` [SB-733371], the “%Inh” value was determined as 0%.
On to `CN1C(=O)C(Nc2cc(Cl)c(O)c(Cl)c2)=C(c2ccc(Cl)cc2)C1=O` [SB-404321], for which the “%Inh” value is on record as 0%.
As for `C[C@@H]1CC[C@H](C(=O)NC2CCCCC2)CN1c1cc(-c2ccc3c(N)n[nH]c3c2)nc(N)n1` [GSK2291363], the “%Inh” value is on record as 0%.

In the next test the test system is BUB1. The note with it: concentration: 1 μM, replicates: in singlicate; n = 1.
Regarding `COc1cc2ncn(-c3cc(OCc4ccncc4Br)c(C(N)=O)s3)c2cc1OC` [GW854278], the “%Inh” value is given as 0%.
As to `Cc1cc(Nc2nc(-c3cccc(C)n3)nc3ccccc23)ccn1` [GW872411], the “%Inh” value is reported as 0%.
For the compound `Cc1nnc(-c2ccc(C)c(-c3ccc(C(=O)O)cc3)c2)o1` [GW608005], the “%Inh” value was 17%.
Turning to `COc1cc(Nc2ccnc3ccc(C(F)(F)F)cc23)cc(OC)c1OC` [GW577382], the “%Inh” value is recorded as 23%.
On to `FC(F)(F)c1ccc(-c2ncn(CCCN3CCOCC3)c2-c2ccncc2)cc1` [SB-217780], for which the “%Inh” value was 0%.
Turning to `Cl.c1ccc(Cn2cnc3cc(Nc4ncnc5ccccc45)ccc32)cc1` [GW272142], the “%Inh” value was 38%.
As to `Cc1ccc(-c2ccc3c(ccc4sc5c(c43)NC[C@@H](C)N=C5N(C)C)n2)cn1`, the “%Inh” value came to 0%.
The same measure, in the same setting: then `Cl.NS(=O)(=O)c1cccc(Nc2cc(-c3ccc(F)cc3)n[nH]2)c1` [GW824645], with 36%.
Consider `CCc1ccc(-c2ccc3c(c2)-c2nn(C)cc2S(=O)(=O)N3C)cc1`, for which the “%Inh” value came to 0%.
On the same count and under the same terms, the value for `O=C(Nc1ccc2c(c1)OCO2)NC1CCN(c2ccnc(NCc3ccc(F)cc3)n2)CC1` [GSK1379859] was 7%; that for `Cc1nc(N(C)[C@H]2CN(C(=O)CC#N)CC[C@H]2C)c2cc[nH]c2n1` was 0%; that for `CCCC(=O)Nc1n[nH]c2ncc(-c3cccc4ccccc34)cc12` [SB-642057] was 35%.
On the same count and under the same terms, then `COC(=O)c1c(-c2ccccc2)c2cc(C)ccc2c(=O)n1Cc1ccccc1`, with 0%; and `Cc1ccc(Oc2ccc(Nc3ncnc4cc[nH]c34)cc2C)cn1`, with 0%.
On to `COc1cc2ncn(-c3cc(OCCCc4ccccc4)c(C(N)=O)s3)c2cc1OC` [GSK205189], for which the “%Inh” value was 20%.
Consider `O=C1NC(=O)C(c2ccccc2)=C1Nc1cccc(O)c1` [SB-390534], for which the “%Inh” value is listed as 0%.
The same measure, in the same setting: then `CN1C(=O)C(Nc2ccccc2)=C(c2ccccc2)C1=O` [SB-300079], with 32%; and `COc1ccc(-n2cnc3c(N)ncnc32)cc1` [SKF-97236], with 4%.
For `COc1ccc(Nc2nccc(N3CCC(NS(=O)(=O)c4ccc(NC(C)=O)cc4)C3)n2)cc1` (stereo not drawn) [GSK1379729], the “%Inh” value came to 37%.
Regarding `Nc1ncnc2c1ncn2-c1cccc2ccccc12` [SKF-97184], the “%Inh” value turned out to be 37%.
`Nc1nc(-c2ccccc2F)c(-c2ccnc3ccccc23)s1` [GW560459]: the “%Inh” value was found to be 61%.
In the case of `CCc1nc(-c2cccc(C)c2)c(-c2ccncc2)s1`, the “%Inh” value came to 35%.
Consider `CCS(=O)c1ccc(-c2coc3ccc(-c4nnc(C)o4)cc23)cc1` (stereo not drawn), for which the “%Inh” value amounted to 0%.
As to `O=c1cc(N2CCOCC2)nc2n(Cc3ccc(F)c(Cl)c3)ccn12` [GSK2297099], the “%Inh” value is on record as 0%.
Take `COC(=O)c1c(-c2ccccc2)c2cc(Br)ccc2c(=O)n1Cc1ccc(NC(=O)CCC(=O)O)cc1`: the “%Inh” value came to 20%.
Same read-out and setting: then `COc1cc2ncn(-c3cc(OCc4ccncc4)c(C(N)=O)s3)c2cc1OC` [GSK336313], with 4%; and `CCn1c(-c2nonc2N)nc2ccccc21` [SB-693162/GW549034], with 0%.
Turning to `CCC(=O)c1c(-c2ccccc2)c2cc(Cl)ccc2c(=O)n1Cc1cc(S(C)(=O)=O)n(CC(N)=O)n1`, the “%Inh” value came to 0%.
In the case of `O=C(Nc1n[nH]c2nc(-c3ccccc3)c(Cl)cc12)C1CC1` [SB-734909], the “%Inh” value stood at 0%.
Consider `COc1cccc(-n2cnc3c(N)ncnc32)c1` [SKF-97416], for which the “%Inh” value is given as 57%.
As for `CCS(=O)(=O)c1ccc(OC)c(Nc2ncc(-c3ccc(F)cc3)o2)c1.Cl` [GW591947], the “%Inh” value is 8%.
On the same count and under the same terms, then `COc1cc(OC)cc(-c2cc3cnc(N)nc3nc2NC(=O)NC(C)(C)C)c1`, with 0%; and `COc1cc2nccc(Nc3ccc(OCc4ccc(NC(C)=O)cc4)cc3)c2cc1OC.Cl` [GW440135], with 46%.
On to `O=C(Nc1n[nH]c2cc(-c3ccccc3F)ccc12)C1CC1` [SB-733371], for which the “%Inh” value was found to be 0%.
As for `CN1C(=O)C(Nc2cc(Cl)c(O)c(Cl)c2)=C(c2ccc(Cl)cc2)C1=O` [SB-404321], the “%Inh” value is on record as 12%.
As to `C[C@@H]1CC[C@H](C(=O)NC2CCCCC2)CN1c1cc(-c2ccc3c(N)n[nH]c3c2)nc(N)n1` [GSK2291363], the “%Inh” value was found to be 48%.
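Also: KINOMEscan kinase panel screen.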
